TGFb inhibitor – inhibitors of TGF-b signaling. AID 588855. actives 1.2% (n = 410,000). HepG2 CAGA-GFP TGF-b/SMAD3 reporter, GFP fluorescence, 18 h; TGF-beta stimulated, 500 pg/mL final. Potency, µM (top dose mostly 46.1 µM), for the others: at the top dose activity, negative = inhibition, hits mostly inhibitors; further: on the % scale 0 is the no-effect control and ±100 the full control effect; nearly all actives have a fitted effect of over 65% in size
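TGF-beta reporter screen: HEPG2 CAGA-GFP, 1% FBS, 500 pg/mL TGF-beta final, 18 h; per-cell GFP summed per well; curves fitted and categorized by class.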
DT40 TDP1 no CPT – qHTS for Inhibitors of human tyrosyl-DNA phosphodiesterase 1 (TDP1): qHTS in cells in absence of CPT | Potency, µM (top dose mostly 46.2 µM), for the others: at the highest dose activity change, negative = growth inhibition, hits mostly inhibitors | DT40 Tdp1-/- hTDP1 cells, no CPT, ATP luminescence, 48 h | actives 15% (n = 420,000); further: on the % scale 0 is the no-effect control and ±100 the full control effect; nearly all actives have a fitted effect of over 55% in size
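DT40 Tdp1-/-;hTDP1 cells, no CPT (DMSO vehicle only), 400 cells/well; compounds pin-transferred; ≥48 hr, 37 °C; CellTiter-Glo 30 min RT dark, luminescence read.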
HT1080 IDH1KD tx – HT-1080 IDH1 knockdown cell toxicity (counter line); HT-1080 IDH1 knockdown viability, ATP luminescence, 48 h; Potency, µM (series often up to 46.1 µM), without a hit: at the top dose activity, negative = toxicity, hits mostly cytotoxic; actives 2% (n = 360,000); AID 686971;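 further: 0% = DMSO wells and -100% = cell-free medium wells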
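Viability of IDH1-knockdown HT-1080 fibrosarcoma cells was assessed by CellTiter-Glo after 48 h at 37 °C with titrated compound; concentration-effect curves were classified by fit quality and response size.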
DT40 TDP1 CPT – growth inhibition of DT40 Tdp1-/-;hTDP1 cells with camptothecin (screen for TDP1 inhibitors); chicken DT40 Tdp1-/-;hTDP1 cells + 20 nM CPT, ATP luminescence, 48 h; AID 686979; actives 12% (n = 420,000); Potency, µM (doses to about 46.2 µM), for the others: top-dose activity change, negative = growth inhibition, actives largely listed as inhibitors; further: on the % scale 0 is the no-effect control and ±100 the full control effect; nearly all actives have a fitted effect of over 55% in size
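Chicken DT40 Tdp1-/- cells stably complemented with human TDP1 were seeded at 400 cells/well in medium containing 20 nM camptothecin, exposed to pin-transferred compounds, and grown at 37 °C for at least 48 hr. Viability was read as ATP luminescence.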
HepG2 tox – kills HepG2 cells in TGF-b inhibitor counter-screen; HepG2 CAGA-GFP viability, ATP luminescence, 18 h; actives 0.76% (n = 410,000); Potency, µM (titrated, usually from 46.1 µM), without a hit: at the top dose activity change, negative = cytotoxicity, usual class: cytotoxic; AID 588856
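CellTiter-Glo luminescence gave cytotoxicity after 18 hours at 37 degrees C. The cells were HepG2 CAGA-GFP in 1% FBS DMEM, stimulated with 500 pg/mL TGF-beta after compound addition. %Activity was normalised to no-cell wells (complete cell-killing) and DMSO (no toxicity), and curves were fitted and classified.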
HT1080NT lethal – kills 2HG-producing HT-1080-NT fibrosarcoma cells; HT-1080-NT fibrosarcoma viability, CellTiter-Glo ATP luminescence, 48 h; Potency, µM (series often up to 46.1 µM), for inactives: at the top dose activity, negative = less viability, actives largely listed as cytotoxic; actives 1.6% (n = 360,000); AID 686970;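 further: NT is the 2HG producing partner of a matched IDH1 knockdown line; 0% = DMSO-treated cells and -100% = media-only wells without cells; nearly all actives have a fitted effect of over 55% in size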
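750 cells/well, RPMI + 5% FBS; 2 h settle, compound pin-transfer, 48 h at 37 degrees C. CellTiter-Glo 10 min RT, luminescence. Normalized to DMSO and media-only wells.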
The depositor's hits bear a star. The list is not random: actives were taken first. Their share in the collection is about 17%. The call rests on the fitted dose curve; in most records, active means well fitted curve in the direction sought with a large enough effect; inconclusive means small, poorly fitted or top-dose-only effect, or another doubt; inactive means no such curve, though single readings can be large; an effect the other way counts as inactive or inconclusive. Potency means the concentration at half of the fitted maximal effect.

Screening CCN(CC(=O)Nc1ccccc1C(F)(F)F)C(=O)CCS(=O)(=O)c1ccc(C)cc1 returned TGFb inhibitor 8%, DT40 TDP1 no CPT -6%, HT1080 IDH1KD tx 1%, DT40 TDP1 CPT -10%, HepG2 tox 33% and HT1080NT lethal -2%.
Screening CC1CN(CC(=O)Nc2cc(S(=O)(=O)N3CCCC3)ccc2Cl)CC(C)O1 (stereo unspecified) returned TGFb inhibitor 0%, DT40 TDP1 no CPT inconclusive, HT1080 IDH1KD tx 9%, DT40 TDP1 CPT -22%, HepG2 tox -6% and HT1080NT lethal 6%.
Screening C=C1CCN(c2ccc(C(=O)NCc3ccc(OC)cc3)cc2[N+](=O)[O-])CC1 returned TGFb inhibitor -6%, DT40 TDP1 no CPT inconclusive, HT1080 IDH1KD tx -4%, DT40 TDP1 CPT 21µM*, HepG2 tox -18% and HT1080NT lethal -16%.
`Cc1cccc(C)c1NC(=O)Cn1c(=O)n(Cc2ccc(C(=O)NCc3ccco3)cc2)c(=O)c2sccc21` gave TGFb inhibitor inconclusive, DT40 TDP1 no CPT 23µM*, DT40 TDP1 CPT 21µM* and HepG2 tox -67%.
O=C(NNC(=S)NC(=O)c1cccs1)c1ccc(NC(=O)c2ccccc2)cc1 was read as TGFb inhibitor -22%, DT40 TDP1 no CPT inconclusive, HT1080 IDH1KD tx -14%, DT40 TDP1 CPT 26µM*, HepG2 tox 6% and HT1080NT lethal -20%.
Cc1ccsc1CN(Cc1ccco1)C(=O)c1ccc(Cl)cc1 was read as TGFb inhibitor inconclusive, DT40 TDP1 no CPT 13µM*, DT40 TDP1 CPT 16µM* and HepG2 tox -48%.
For O=C1NC[C@@H](CCCCN2C[C@H](Cc3ccc(O)cc3)N(CCc3ccccc3)C(=O)C2=O)N(CC2CCCCC2)C1=O the results were DT40 TDP1 no CPT 1%, HT1080 IDH1KD tx 0%, DT40 TDP1 CPT -1% and HT1080NT lethal 1%.
Screening O=C(CN1C(=O)C(=O)c2ccccc21)NC1CCCCC1 returned TGFb inhibitor inconclusive, DT40 TDP1 no CPT 23µM*, HT1080 IDH1KD tx 0%, DT40 TDP1 CPT 26µM*, HepG2 tox 3% and HT1080NT lethal 5%.
Screening O=C(NC(=S)NNC(=O)c1ccc(Cl)cc1Cl)c1cccnc1 returned TGFb inhibitor -4%, DT40 TDP1 no CPT inconclusive, HT1080 IDH1KD tx -28%, DT40 TDP1 CPT inconclusive, HepG2 tox -23% and HT1080NT lethal 0%.
C[C@H](CO)N1C[C@H](C)[C@@H](CN(C)C(=O)Nc2ccc3c(c2)OCO3)Oc2c(NC(=O)Nc3ccc(C(F)(F)F)cc3)cccc2C1=O was read as TGFb inhibitor inconclusive, DT40 TDP1 no CPT inconclusive, HT1080 IDH1KD tx inconclusive, DT40 TDP1 CPT 13µM*, HepG2 tox -81% and HT1080NT lethal inconclusive.
Screening CCOC(=O)C(O)(CC(=O)c1ccc(OC)cc1)C(F)(F)F (stereo unspecified) returned TGFb inhibitor -3%, DT40 TDP1 no CPT -8%, HT1080 IDH1KD tx -2%, DT40 TDP1 CPT -2%, HepG2 tox -27% and HT1080NT lethal -2%.
COc1cccc(-c2cc(C(=O)Nc3nc4ccccc4s3)c3ccccc3n2)c1 was read as TGFb inhibitor -26%, DT40 TDP1 no CPT 26µM*, HT1080 IDH1KD tx inconclusive, DT40 TDP1 CPT 16µM*, HepG2 tox -29% and HT1080NT lethal inconclusive.
For CC(=O)Nc1ccc(C=NN=C2c3ccccc3-c3ccccc32)cc1 the results were TGFb inhibitor inconclusive, DT40 TDP1 no CPT inconclusive, HT1080 IDH1KD tx inconclusive, DT40 TDP1 CPT 26µM*, HepG2 tox -17% and HT1080NT lethal -25%.
For C=CCN1CC(=O)N2C(c3ccccc3)c3[nH]c4ccccc4c3C[C@H]2C1=O (stereo partly specified) the results were TGFb inhibitor -16%, DT40 TDP1 no CPT 18µM*, HT1080 IDH1KD tx -18%, DT40 TDP1 CPT inconclusive, HepG2 tox -5% and HT1080NT lethal -18%.
O=C(NC(=S)NNC(=O)c1cnccn1)c1ccc(Cl)cc1 was read as TGFb inhibitor 31%, DT40 TDP1 no CPT inconclusive, HT1080 IDH1KD tx inconclusive, DT40 TDP1 CPT 8.2µM*, HepG2 tox 6% and HT1080NT lethal -18%.
Screening CCn1c(/C=C/c2ccccc2)nc2ccccc21 returned TGFb inhibitor -1%, DT40 TDP1 no CPT 26µM*, HT1080 IDH1KD tx inconclusive, DT40 TDP1 CPT inconclusive, HepG2 tox -60% and HT1080NT lethal inconclusive.
`COCCCNC(=O)C[C@@H]1C[C@@]2(C(=O)OC)CC(C)(C)CC=C2N(Cc2ccco2)C1=O` gave DT40 TDP1 no CPT 0%, HT1080 IDH1KD tx 0%, DT40 TDP1 CPT -7% and HT1080NT lethal 19%.
`CCOCCCN(Cc1ccco1)S(=O)(=O)c1csc(C(N)=O)c1` gave TGFb inhibitor 3%, DT40 TDP1 no CPT 1%, HT1080 IDH1KD tx 10%, DT40 TDP1 CPT -12%, HepG2 tox 1% and HT1080NT lethal 7%.
COc1ccccc1Nc1ncc2c(n1)CCN(Cc1ccc(C)s1)C2 was read as TGFb inhibitor 19%, DT40 TDP1 no CPT -10%, DT40 TDP1 CPT -6% and HepG2 tox -14%.
Screening COc1cc2c(cc1NC(=O)c1cc(-c3cccnc3)nc3ccc(C)cc13)oc1ccccc12 returned TGFb inhibitor 19%, DT40 TDP1 no CPT inconclusive, HT1080 IDH1KD tx 1%, DT40 TDP1 CPT 11µM*, HepG2 tox -10% and HT1080NT lethal 1%.
Screening Cc1nc2ccccc2nc(C)c1=NOCC(=O)N(c1ccccc1)C(C)C returned TGFb inhibitor -12%, DT40 TDP1 no CPT 18µM*, HT1080 IDH1KD tx -1%, DT40 TDP1 CPT inconclusive, HepG2 tox -6% and HT1080NT lethal 0%.
For O=c1[nH]c(-c2ccccn2)nc2ccccc12 the results were TGFb inhibitor inconclusive, DT40 TDP1 no CPT 16µM*, HT1080 IDH1KD tx inconclusive, DT40 TDP1 CPT 29µM*, HepG2 tox -42% and HT1080NT lethal inconclusive.
CCOC(=O)c1c(COc2ccccc2)oc2ccc(O)cc12 was read as TGFb inhibitor inconclusive, DT40 TDP1 no CPT -15%, HT1080 IDH1KD tx -24%, DT40 TDP1 CPT 0%, HepG2 tox -36% and HT1080NT lethal -21%.

Source: PubChem (National Center for Advancing Translational Sciences (NCATS))
